{
  "source": "PubChem BioAssay (EPA / NIEHS)",
  "note": "Results filed as inconclusive are left out. Activity calls are given as the source filed them. The calls were made as follows: active = hit-call score of the fitted dose curve at least 0.9, where 1 is the maximum; inconclusive = response in the unintended direction; inactive = score below 0.9.",
  "data": [
    {"read-out": "alkyl and aryl transferase (GSTA2), GSTA2 (gene 2939)", "experiment": "CLD_GSTA2_48hr: CellzDirect (CLD) Gene Expression Assay for alkyl and aryl transferase (GSTA2) at 48 hours (AID 2283708);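 also: active means mRNA induction above DMSO vehicle baseline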", "experimental": "CLD_48hr is a cell-based, multiplexed-readout assay that uses hepatocyte, a human liver primary cell, with measurements taken at 48 hours after chemical dosing in a 96-well plate.CLD_GSTA2_48hr is one of 16 assay component(s) measured or calculated from the CLD_48hr assay. It is designed to make measurements of mRNA induction, a form of inducible reporter, as detected with chemiluminescence signals by Quantitative Nuclease Protection Assay (qNPA) technology.Data from the assay component CLD_GSTA2_48hr was analyzed at the endpoint, CLD_GSTA2_48hr, in the positive analysis fitting direction relative to DMSO as the negative control and baseline of activity. Using a type of inducible reporter, gain-of-signal activity can be used to understand changes in the reporter gene as they relate to the gene GSTA2. Furthermore, this assay endpoint can be referred to as a primary readout. To generalize the intended target to other relatable targets, this assay endpoint is annotated to the transferase intended target family, where subfamily is alkyl and aryl transferase.\nHuman hepatocyte cultures were treated daily for two consecutive days with fresh dosing solutions containing appropriate concentrations of the 320 ToxCast chemicals (chemical identities were blinded to CellzDirect and other ToxCast collaborators), vehicle control (0.2% DMSO), and positive control inducers as summarized in Table 1. […] These replicate data, coupled with internal replicates designed within the blinded ToxCast chemical library, provided additional data to evaluate interindividual differences between hepatocyte preparations and their potential impact on chemical profiles.Cell morphology and integrity were evaluated using phase-contrast microscopy as an indicator of hepatocyte cell health (Tyson & Green, 1987). Cultures for each treatment group (i.e., media, vehicle [0.2% DMSO], positive control inducers [multiple concentrations], and the ToxCast chemicals [multiple concentrations]) were observed and cell morphology was assessed relative to vehicle control cultures at each harvest time point (0, 6, 24, or 48 h). […] Images were evaluated at the conclusion of the study to assess changes in cell integrity and account for the effects of chemical exposure on uncharacteristic changes in concentration-dependent gene expression profiles. The results from these determinations of apparent cytotoxicity were annotated (yes/no) alongside the corresponding qNPA data for reference.At the conclusion of each treatment period, hepatocyte cultures (96-well) were washed with 1 volume of HBSS, lysed by addition of 25 ul ArrayPlate lysis buffer (HTG, Tucson, AZ), and 70 ul/well of Denaturation Oil, denatured by incubation at 95C for 10 min, and frozen at approximately -70C until analysis by nuclease protection assay (qNPA) (Roberts et al., 2007). For qNPA analysis, cell lysates were thawed at 50C for approximately 30 min, qNPA probes were added, and samples were incubated at 95C for 10 min to begin the detection process by denaturing the target RNA, dissociating the duplexes and secondary structure hybridization. At the conclusion of the hybridization period, S1 nuclease reagent was added to each sample to digest all nonprotected nucleotides at 50C for 60-90 min. At the conclusion of the S1 nuclease digestions, all reactions were stopped by transfer of all the samples to fresh plates containing stop solution and incubated at 95C for 15 min to deactivate the enzyme, dissociate the mRNA/ DNA probe heterodimers, and hydrolyze the resulting single stranded mRNA, leaving a stoichiometric amount of single-stranded DNA nuclease protection probe, unmodified in sequence, as the only intact oligonucleotide left in the sample. Neutralization solution was subsequently applied to cooled (room temperature) plates, and samples were transferred to ArrayPlates for overnight incubations at 50Cto allow probes to be captured onto programmed locations on the ArrayPlates. […]", "values": [
      {"molecule": "FC(F)C(F)(F)OCC(Cn1cncn1)c1ccc(Cl)cc1Cl", "note": "(stereo not given)", "outcome": "inactive"},
      {"molecule": "COc1cccc(C(=O)NN(C(=O)c2cc(C)cc(C)c2)C(C)(C)C)c1C", "outcome": "inactive"},
      {"molecule": "COP(=O)(NC(C)=O)SC", "note": "(stereo not given)", "outcome": "inactive"},
      {"molecule": "CCCCOC(=O)c1ccccc1C(=O)O", "outcome": "inactive"},
      {"molecule": "S=C1NCCN1", "outcome": "inactive"},
      {"molecule": "CCCOc1nn(C(=O)NS(=O)(=O)c2ccccc2C(=O)OC)c(=O)n1C", "outcome": "inactive"},
      {"molecule": "CN1COCN(Cc2cnc(Cl)s2)C1=N[N+](=O)[O-]", "outcome": "inactive"},
      {"molecule": "CCOP(=S)(OCC)Oc1cc(C)nc(C(C)C)n1", "outcome": "inactive"},
      {"molecule": "CCC(=NOC/C=C/Cl)C1=C(O)CC(C2CCOCC2)CC1=O", "note": "(stereo not given)", "outcome": "inactive"},
      {"molecule": "CC1(C(=O)Nc2ccc(O)c(Cl)c2Cl)CCCCC1", "outcome": "inactive"},
      {"molecule": "CSC1=N[C@@](C)(c2ccccc2)C(=O)N1Nc1ccccc1", "outcome": "inactive"},
      {"molecule": "CCCCOC(=O)[C@@H](C)Oc1ccc(Oc2ccc(C#N)cc2F)cc1", "outcome": "inactive"},
      {"molecule": "CCCCN(CC)c1c([N+](=O)[O-])cc(C(F)(F)F)cc1[N+](=O)[O-]", "outcome": "inactive"},
      {"molecule": "CCOP(=O)(OCC)Oc1cc(C)nc(C(C)C)n1", "outcome": "inactive"},
      {"molecule": "Nc1c(Cl)cc([N+](=O)[O-])cc1Cl", "outcome": "inactive"},
      {"molecule": "CN(C)NC(=O)CCC(=O)O", "outcome": "inactive"},
      {"molecule": "C=C(C)[C@H]1Cc2c(ccc3c2O[C@@H]2COc4cc(OC)c(OC)cc4[C@@H]2C3=O)O1", "AC50": "0.66 µM (active)"},
      {"molecule": "CCCOCC(=Nc1ccc(Cl)cc1C(F)(F)F)n1ccnc1", "AC50": "20 µM (active)"},
      {"molecule": "COc1ccc(C(=CC(=O)N2CCOCC2)c2ccc(Cl)cc2)cc1OC", "AC50": "32.2 µM (active)"},
      {"molecule": "CCOP(=S)(Oc1cnc(C(C)(C)C)nc1)OC(C)C", "note": "(stereo not given)", "AC50": "20 µM (active)"},
      {"molecule": "C[N+]1(C)CCCCC1", "outcome": "inactive"},
      {"molecule": "COP(=O)(OC)C(O)C(Cl)(Cl)Cl", "note": "(stereo not given)", "outcome": "inactive"},
      {"molecule": "Cc1cc(C2CC2)nc(Nc2ccccc2)n1", "outcome": "inactive"},
      {"molecule": "CCC(CC)Nc1c([N+](=O)[O-])cc(C)c(C)c1[N+](=O)[O-]", "outcome": "inactive"},
      {"molecule": "C#CC(C)(C)NC(=O)c1cc(Cl)cc(Cl)c1", "outcome": "inactive"},
      {"molecule": "CC(C)[C@H](C(=O)O[C@H](C#N)c1cccc(Oc2ccccc2)c1)c1ccc(Cl)cc1", "outcome": "inactive"},
      {"molecule": "CNC(=O)Oc1cccc2c1OC(C)(C)O2", "outcome": "inactive"},
      {"molecule": "CSc1nc(NC(C)C)nc(NC(C)C)n1", "outcome": "inactive"},
      {"molecule": "CCOP(=O)(SC(C)CC)N1CCSC1=O", "note": "(stereo not given)", "outcome": "inactive"},
      {"molecule": "CC(=NC#N)N(C)Cc1ccc(Cl)nc1", "outcome": "inactive"},
      {"molecule": "CC1=NNC(=O)N(/N=C/c2cccnc2)C1", "outcome": "inactive"},
      {"molecule": "CNC(=O)ON=C(SC)C(=O)N(C)C", "outcome": "inactive"},
      {"molecule": "CCc1cccc(C)c1N(C(=O)CCl)C(C)COC", "note": "(stereo not given)", "outcome": "inactive"},
      {"molecule": "CON=C(C(=O)OC)c1ccccc1CON=C(C)c1cccc(C(F)(F)F)c1", "outcome": "inactive"},
      {"molecule": "CC(C1CC1)C(O)(Cn1cncn1)c1ccc(Cl)cc1", "note": "(stereo not given)", "outcome": "inactive"},
      {"molecule": "CCOP(=S)(OCC)SCCSCC", "outcome": "inactive"},
      {"molecule": "CCc1cnc(C2=NC(C)(C(C)C)C(=O)N2)c(C(=O)O)c1", "note": "(stereo not given)", "outcome": "inactive"},
      {"molecule": "CNC(=O)ON=C(C)SC", "outcome": "inactive"},
      {"molecule": "CCOP(=S)(OCC)Oc1ccc2c(C)c(Cl)c(=O)oc2c1", "outcome": "inactive"},
      {"molecule": "COP(=O)(OC)SCn1c(=O)oc2cc(Cl)cnc21", "outcome": "inactive"}
    ]}
  ]
}
